Screening data from PubChem.
Hits are enriched below; roughly 22% of the tested compounds scored in any of these assays.
Pf growth 96h – P. falciparum growth inhibition at 96 hours; AID 504834; Potency, µM (titrated, usually from 28.7 µM), actives largely listed as inhibitors; P. falciparum luciferase reporter growth, 96 h; 320,000 compounds, 6.9% hits
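96 h incubation, 37 C, 5% CO2, of luciferase-reporter P. falciparum-infected RBCs (2% hematocrit, 0.05% parasitemia final) with test compounds; endpoint luminescence.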
Pf growth 48h – P. falciparum growth inhibition at 48 hours (one generation) | P. falciparum luciferase growth in erythrocytes, 48 h | Potency, µM (titrated, usually from 28.7 µM), actives largely listed as inhibitors | 310,000 compounds, 5.9% hits
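Compounds are pin-transferred into medium, infected erythrocytes (2% hematocrit, 0.1% parasitemia final) are added, and plates sit one parasite generation at 37 C in 5% CO2. Detection reagent is then added and luminescence measured.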
LmPK inhibitor – blocks Leishmania mexicana pyruvate kinase activity; Q27686; purified LmPK, Kinase-Glo ATP luminescence, 1 h; Potency, µM (series often up to 57.5 µM), hits mostly inhibitors; 290,000 compounds, 0.37% hits; AID 1721
Target sequence (Q27686 whole entry, looked up): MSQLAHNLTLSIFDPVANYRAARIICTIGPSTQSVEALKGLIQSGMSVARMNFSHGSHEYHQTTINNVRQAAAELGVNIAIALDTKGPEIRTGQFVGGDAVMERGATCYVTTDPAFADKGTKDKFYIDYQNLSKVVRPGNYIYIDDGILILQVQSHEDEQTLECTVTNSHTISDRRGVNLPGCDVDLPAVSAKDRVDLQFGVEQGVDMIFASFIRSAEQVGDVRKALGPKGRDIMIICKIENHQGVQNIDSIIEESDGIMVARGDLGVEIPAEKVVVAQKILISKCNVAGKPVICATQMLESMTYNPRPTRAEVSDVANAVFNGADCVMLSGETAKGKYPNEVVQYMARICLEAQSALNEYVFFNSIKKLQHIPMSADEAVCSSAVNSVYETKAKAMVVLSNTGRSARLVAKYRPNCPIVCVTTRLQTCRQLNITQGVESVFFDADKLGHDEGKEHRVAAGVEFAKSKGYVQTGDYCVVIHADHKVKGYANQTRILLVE
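ATP generated from ADP (0.1 mM) and PEP (0.5 mM) by 0.1 nM LmPK over 1 h at room temperature (pH 7.2 imidazole buffer) was detected by coupled luciferase luminescence. Values were normalized to uninhibited and no-enzyme wells.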
CHX counter – affects cycloheximide protein synthesis inhibition readout, counter-screen. AID 2314. max response, %. cell reporter, cycloheximide protein synthesis inhibition counterscreen. 300,000 compounds, 12% hits; in the data active = max response mostly above about 13%, no sharp cut-off; inactive = mostly below about 14%; also: read at 38.3 µM for the half of the compounds with a filed dose
Shiga toxin inh – blocks Shiga toxin action in Vero cells; AID 2315; Vero cells, Shiga toxin protein synthesis inhibition reporter; 290,000 compounds, 9.2% hits; inhibition, % at 38.7 µM; in the data active = inhibition mostly above about 28%, no sharp cut-off; inactive = mostly below about 43%
A number is an active result; 0 = inactive; ? = inconclusive; - = no result shown; [ ] = remark or other dose. Unless noted, calls follow the shape of the dose curve; as a rule, active = well fitted inhibition curve with a large enough effect; inconclusive = small, poorly fitted or top-dose-only effect, or another doubt; inactive = no such curve, though single readings can be large or run the other way.

SMILES	Pf growth 96h	Pf growth 48h	LmPK inhibitor	CHX counter	Shiga toxin inh
Cc1nc(C2CC(=O)OC23CCCCC3)cs1 (centres undefined)	0	0	0	0	0
OCC1(CCOc2ccccc2)CCN(Cc2nc3ccc(F)cc3[nH]2)CC1	0	?	0	0	0
O=C(CSc1ncn[nH]1)c1cccc([N+](=O)[O-])c1	?	0	0	0	0
O=C(c1cc2cc(Br)ccc2o1)N1CCCCC1	0	0	0	38	92
Nc1nc(-c2ccc(Cl)cc2)nn1C(=O)c1cccnc1	0	0	0	24.9	31.2
CN1c2ccccc2N(C)C1c1ccc2c(c1)OCO2	0	4.65µM	0	0	0
Cc1cccc2c(N=O)c(O)[nH]c12	0	0	0	0	0
Clc1ccccc1-c1nnc(CNC2CC2)o1	0	0	0	0	0
NC(=O)CSc1nnc(CSc2ncccn2)n1-c1ccccc1	13µM	0	0	0	0
CCOc1ccc(CCNC(=O)C2CC(=O)N(c3ccc4c(c3)OCCO4)C2)cc1OCC (centres undefined)	3.3µM	?	-	-	-
Cc1ccc(C(=O)OCC(=O)NCc2cccs2)c(C)c1	0	0	0	41	113
CCOC(CNC(=O)C(=O)Nc1cc2c3c(c1)CCC(=O)N3CCC2)OCC	0	0	0	0	0
O=C(CCSc1ccc(Cl)cc1)NC1CCCC1	5.86µM	0	0	0	0
Cc1cccc(Cl)c1NC(=S)N1CCN(c2ccc([N+](=O)[O-])cn2)CC1	1.7µM	1.7µM	0	0	0
Cc1ccc(NC(=O)c2cccc3cccnc23)cc1	0	0	0	35	111
COc1ccc([C@]23Cc4cc(OC)c(OC)cc4C(O2)C2=C(CC4(CCCCC4)OC2=O)O3)cc1	?	?	0[11.5 µM]	0	0
CC1CCCCC12NC(=O)N(CC(=O)N1CCN(S(=O)(=O)Cc3ccccc3)CC1)C2=O (centres undefined)	0	0	-	-	-
O=C(c1ccccc1)c1cnc(-c2ccc(Cl)cc2)s1	0	0	?	39	116
O=C(Nc1nnc(-c2ccco2)o1)c1ccc(Cl)cc1	0	0	0	29	42
O=C1NC(=O)/C(=C\c2ccccc2OCc2ccccc2)S1	?	0	0	0	0
NC1=NC[C@H](Cc2ccc(O)cc2)N1CCc1cccc2ccccc12	1µM	3.3µM	0	0	0
Cc1ccc(C)c(NC(=O)CN(C)C(=O)c2ccc(-c3ccc(Cl)cc3)o2)c1	13µM	1.5µM	-	-	-
CCCCn1c(N)c(S(=O)(=O)c2ccc(C)cc2)c2nc3ccccc3nc21	12µM	?	0	0	0
COc1ccccc1/C=C/C(=O)Nc1cccnc1Cl	0	0	0	30	51
COc1ccccc1-c1nnc(C2CCN(S(=O)(=O)c3ccccc3[N+](=O)[O-])CC2)o1	?	0	0	0	0
SMILES	Pf growth 96h	Pf growth 48h	LmPK inhibitor	CHX counter	Shiga toxin inh
CCCCNC(=S)N/N=C/c1ccc(C#N)cc1	9.28µM	0	0	0	0
O=C1c2ccccc2C(=O)N1CCCc1nc(-c2cccnc2)no1	0[5.75 µM]	0	0	0	0
COc1ccc(OC)c(C2=Nn3c(nnc3-c3cc(OC)ccc3OC)SC2)c1	-	-	-	0	0
CCOC(=O)N1CCN(Cc2ccc3c(c2)OCO3)CC1	?	0	0	0	0
O=C(NCCCN1CCCC1=O)C1CCCO1 (centres undefined)	0	0	0	0	0
CC1=C(C(=O)N2CCCC(N3CCN(c4ccccc4F)CC3)C2)OCCO1 (centres undefined)	0	0	0	0	0
CCCN1CCC(NC(=O)Cc2ccccc2C)CC1	?	0	0	0	0
C=COc1ccc(N2C(=O)c3ccccc3OC2C)cc1 (centres undefined)	0	0	0	0	-
Nc1cccc2c(=O)[nH]ccc12	-	-	-	0	0
CC(=O)N1CCOc2ccc(S(=O)(=O)N(C)c3ccc(C)cc3)cc21	0	0	0	0	0
CCC1CCCCN1CCNC(=O)CCS(=O)(=O)c1ccc(Br)cc1 (centres undefined)	3.29µM	?	0	0	0
O=C(NCC1COc2ccccc2O1)c1ccc(NC(=O)C(c2ccccc2)c2ccccc2)cc1 (centres undefined)	?	9.28µM	0	0	0
